# NS1 inh: inhibitors of influenza NS1 protein function. Potency, µM (top dose mostly 46.1 µM), without a hit: at the highest dose activity, positive = more growth. actives 0.4% (n = 270,000); calls by dose curve; further: potency means the concentration at half of the fitted maximal effect; actives are rising curves; nearly all actives have a fitted effect of over 50% in size
#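 A cell-based growth assay was used: compounds that relieve NS1-induced slow growth of budding yeast raise OD600. Assay medium was yeast nitrogen base with ammonium sulphate and -URA supplement, pH 6.0, with 2% galactose.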
# Pf growth 48h: P. falciparum growth inhibition at 48 hours (one generation); P. falciparum luciferase growth in erythrocytes, 48 h; Potency, µM (doses to about 28.7 µM), inactives show top-dose activity change, negative = inhibition, usual class: inhibitors; actives 5.9% (n = 310,000); further: potency means the concentration at half of the fitted maximal effect; on the % scale 0 is the no-effect control and ±100 the full control effect
#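 Compounds are pin-transferred into medium, infected erythrocytes (2% hematocrit, 0.1% parasitemia final) are added, and plates sit one parasite generation at 37 C in 5% CO2. Detection reagent is then added and luminescence measured.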
# Vaccinia Venus: vaccinia inhibition (Venus reporter); Vaccinia virus Venus reporter expression, fluorescence; Potency, µM (top dose mostly 36.5 µM), without a hit: at the highest dose activity change, negative = inhibition, hits mostly inhibitors; actives 0.46% (n = 330,000); AID 720580; calls by dose curve; tested in A549 cells; further: potency means the concentration at half of the fitted maximal effect; on the % scale 0 is the no-effect control and ±100 the full control effect; nearly all actives have a fitted effect of over 30% in size
# Vaccinia mCherry: inhibitors of vaccinia virus infection (mCherry reporter signal); actives 0.63% (n = 310,000); Vaccinia virus mCherry reporter infection, fluorescence; Potency, µM (doses to about 36.5 µM), without a hit: at the top dose activity change, negative = inhibition, actives largely listed as inhibitors; calls by dose curve; tested in A549 cells; further: potency means the concentration at half of the fitted maximal effect; on the % scale 0 is the no-effect control and ±100 the full control effect; nearly all actives have a fitted effect of over 35% in size
# Pf growth 96h: inhibits malaria parasite growth, 96 h. P. falciparum luciferase reporter growth, 96 h. Potency, µM (doses to about 28.7 µM), for the others: at the top dose activity change, negative = inhibition, actives largely listed as inhibitors. actives 6.9% (n = 320,000). AID 504834; further: potency means the concentration at half of the fitted maximal effect; on the % scale 0 is the no-effect control and ±100 the full control effect
#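 Infected RBCs, 2% Hct / 0.05% parasitemia final; luciferase-reporter P. falciparum; cpd 96 h, 37 C, 5% CO2; luciferase detection reagent; luminescence.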
# HCV inhibitor: inhibitors of hepatitis C virus infection | AID 651820 | Huh7.5.1 HCVcc-Cre infection, luciferase reporter, 44 h | Potency, µM (doses to about 41.8 µM), for inactives: at the highest dose activity change, negative = inhibition, most hits filed as inhibitors | actives 3.4% (n = 340,000); further: potency means the concentration at half of the fitted maximal effect; on the % scale 0 is the no-effect control and ±100 the full control effect
#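 Cells (1,000/well) were plated 4 h before compound, then infected with HCVcc-Cre virus (~0.5 moi). After 44 h further culture, infection was read as luciferase luminescence following a 15 min substrate incubation at room temperature.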
# Flu NS1 inh: influenza NS1 function inhibition validation | shares compounds with NS1 inh | influenza NS1 function cell assay, 15-point titration | activity change, negative = inhibition, % at 32.9 µM | 1,400 tested, under 10 active | AID 492980; calls by dose curve; further: 0% is about no effect
# Flu PR8 replic: influenza virus titer reduction, NS1 project; MDCK infected influenza A/PR/8/34, virus titer TCID50; active compounds read low; shares compounds with NS1 inh; virus titer (log TCID50), log10 TCID50 at 5 µM; actives 30% (n = 95); AID 504647; call rule not given here
# The depositor's hits bear a star; i = inactive; ? = inconclusive; / = no result given; [ ] = remark or other dose. An excerpt weighted towards active compounds, which were near 11% of everything screened. Unless noted, the call rests on the fitted dose curve; in most records, active means well fitted inhibition curve with a large enough effect; inconclusive means small, poorly fitted or top-dose-only effect, or another doubt; inactive means no such curve, though single readings can be large or run the other way.
SMILES,NS1 inh,Pf growth 48h,Vaccinia Venus,Vaccinia mCherry,Pf growth 96h,HCV inhibitor,Flu NS1 inh,others
COc1ccc(N(CC(=O)NCCC(C)C)C(=O)c2snc(C(=O)NC3CCCCC3)c2N)c(OC)c1,13µM*,?,-18%,-14%,15%,?,5,
COc1ccc(OCC(=O)N/N=C/C(C)=C/c2ccco2)c(Br)c1,-5%,-22%,?,?,-7%,?,/,
Cc1ccccc1OCC(=O)N=Nc1c(O)n(C)c2ccccc12,-4%,18%,/,/,46%,-24%,/,
CCN(CC)C(=O)C1CCCN(Cc2cccc(Oc3ccccc3)c2)C1 (stereo unspecified),-2%,-3%,/,/,-16%,-8%,/,
COc1ccc(CCNS(=O)(=O)CCNC(=O)c2ccc3c(c2)OCO3)cc1OC,/,36%,-11%,i,?,-8%,/,
N[C@@H](Cc1ccccc1)C(=O)O,-4%,21%,-13%,-3%,17%,/,/,
Nc1cc(=O)[nH]c(SCC(=O)Nc2ccc(Cl)c(Cl)c2)n1,2.5µM*,17%,/,/,/,8%,25,
CCn1nnc(NC(=O)c2ccc([N+](=O)[O-])o2)n1,/,20%[5.75 µM],-21%,-28%,i,-11%,/,
Cc1nnn(-c2nonc2N)c1C(=O)N/N=C/c1cccc2ccccc12,1%,15%,-6%,i,-1%,?,/,
NC(=O)c1c(-c2ccccc2)oc2ccc(O)cc12,-4%,29%,-13%,-14%,/,2%,/,
N#Cc1ccc(NC(=O)COCc2cc(-c3ccc4c(c3)OCO4)on2)cc1,/,/,-11%,-8%,/,/,/,
Cc1[nH]n(C(N)=S)c(=O)c1N=Nc1cccc([N+](=O)[O-])c1C,-11%,?,/,/,7%,16%,/,
CC1Cc2ccccc2N1C(=O)CSc1nnc(-c2ccccc2)c(-c2ccccc2)n1 (stereo unspecified),?,0%,-25%,-14%,-7%,10µM*,-1,
CCOC(=O)C1(Cc2cccc(OC)c2)CCCN(C(=O)CCN2CCCO2)C1 (stereo unspecified),?,-9%,1%,i,59%,8%,-15,
COc1ccccc1C(=Cc1ccc([N+](=O)[O-])cc1)C(=O)O,/,/,-10%,i,/,/,/,
CCOC(=O)C1CCN(C(=O)COC(=O)c2cc(-c3cccs3)nn2-c2ccccc2)CC1,/,12%,-1%,-5%,0%,?,/,
Cc1c(C(=O)O)oc2ccc(S(=O)(=O)NCCC3=CCCCC3)cc12,10µM*,?,/,/,?,7%,17,
Cc1ccc(S(=O)(=O)CC(=O)N2CCCCCC2)cc1,4%,14%,/,/,?,15%,/,
Cc1cc(C)nc(Nc2n[nH]c(COc3ccc4ccccc4c3)n2)n1,2µM*,-5%,/,/,11%,-4%,15,
O=[N+]([O-])c1ccc(N(c2ccccc2)c2ccccc2)cc1,?,?,-10%,-15%,?,2%,?,
O=C(/C=C/c1ccc(Cl)c([N+](=O)[O-])c1)Nc1ccc(N2CCCC2)cc1,?,-24%,/,/,?,-16%,18,
CC(=O)N/C(=C\c1cccc([N+](=O)[O-])c1)C(=O)NC1CCCCC1,11µM*,9%,-9%,i,-14%,14%,5,
O=C(NCc1ccc(Cl)cc1)c1cccc(NC(=O)c2ccccc2)c1,0%,1%,?,?,?,?,/,
O=C(CSc1nc2ccccc2c(=O)n1-c1ccccc1Cl)Nc1cccc(S(=O)(=O)N2CCOCC2)c1,11µM*,?,-9%,i,0%,?,24,Flu PR8 replic=6.7*
O=C(Nc1nnc(S(=O)(=O)N2CCN(c3ccc(F)cc3)CC2)s1)c1ccccc1,2.2µM*,41%,/,/,106%,3%,-21,
SMILES,NS1 inh,Pf growth 48h,Vaccinia Venus,Vaccinia mCherry,Pf growth 96h,HCV inhibitor,Flu NS1 inh,others
Cc1sc2ncnc(SCC(=O)c3ccc(Cl)s3)c2c1C,7.1µM*,46%,/,/,64%,/,4,
CCOC(=O)c1cn(Cc2ccccc2)nn1,1.4µM*,25%,-9%,-15%,?,11%,-7,
COC(=O)C1CCN(C(=O)c2oc3c(Cl)cc(C)cc3c2C)CC1,-36%,101%,/,/,8%,-22%,/,
N#Cc1cccc(C#N)c1Oc1ccc(S(=O)(=O)Nc2ccccc2)cc1,-5%,-11%,-15%,i,-7%,-11%,/,
C/C(=N/NC(=O)Cc1cc(=O)[nH][nH]1)c1ccc([N+](=O)[O-])cc1,13µM*,14%,/,/,39%,11%,?,
CCOc1ccc(CCNC(=O)Cc2nn[nH]n2)cc1OCC,?,-8%,-6%,-12%,18%,6%,9,
O=C(CSc1nc2ccccc2c(=O)n1-c1ccc(F)cc1)Nc1cc(S(=O)(=O)N2CCOCC2)ccc1Cl,13µM*,6.6µM*,-4%,-11%,3.7µM*,-13%,6,
COc1ccc(NC(=O)c2cc(-c3ccco3)on2)c(OC)c1,?,-17%,7%,19%,84%,?,-15,
Cc1cc(Br)cn2c(CC(=O)N3CCCCC3)c(-c3ccc(F)cc3)nc12,/,/,-2%,5%,/,/,/,
CC1=C(C#N)c2nc(N)c(C#N)c(C)c2/C1=C\c1ccc(C)cc1,13µM*,?,/,/,?,/,?,
O=C(NNC(=O)c1ccc(Br)cc1)c1ccncc1,?,40%,/,/,11%,15%,3,
CC(C)(C)NC(=O)C1c2ccccc2OCC(=O)N1C1CC1 (stereo unspecified),/,/,-10%,-9%,/,/,/,
COc1ccc(-n2c(SCC(=O)Nc3ccc4c(c3)OCO4)nc3ccccc3c2=O)cc1,22µM*,?,/,/,122%,-30%,18,
O=C(NCc1cc(C(F)(F)F)ccc1Cl)c1cccc2c1C(=O)c1ccc(N3CCCCC3)cc1S2(=O)=O,/,/,2%,-7%,/,23%,/,
CCCCn1c(SCN2C(=O)c3ccccc3C2=O)nc2cc(S(N)(=O)=O)ccc21,-8%,6%,-13%,/,4%,21%,/,
CNC(=O)c1ccccc1S(=O)(=O)c1ccccc1C#N,?,?,-27%,/,?,2%,22,
